Sampled rows, rich in hits. Any-hit rate of the full collection: about 2.4%.
TRHR PAM: allosterically enhances the human TRH receptor; AID 493056; TRHR cells, fluo-8 calcium fluorescence, EC20 TRH enhancement; 0.66% of 360,000 active; enhancement, % at 2 µM; P34981; in the data active = enhancement above about 30%
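TRHR-expressing cells loaded with fluo-8 calcium dye were read kinetically (ex 480/em 530) during compound addition, then stimulated with an EC20 of TRH (10 nM final). Enhancement of the Gq-mediated intracellular calcium response was scored.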
PTHR1 agonist: PTHR1 (human) receptor agonism | HEK293 GP2 PTHR1 cells, GloSensor cAMP luminescence, 1 h | Potency, µM (titrated, usually from 115 µM), most hits filed as activators | 0.075% of 410,000 active | AID 743266; note: nearly all actives have a fitted effect of over 55% in size
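HEK-293-derived GP2 cells expressing PTHR1 and a GloSensor cAMP reporter, 3,000/well, plated overnight, given luciferin plus IBMX (each 0.5 mM as added) for 1 h at 37 °C, then compound for 1 h at 37 °C. Luminescence was read after 15 min at room temperature.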
TRHR ag: agonists of human TRH receptor. P34981. TRHR cells, calcium flux fluo-8, FDSS agonist mode. activation, % at 2 µM. 0.18% of 360,000 active. AID 493084; in the data active = activation above about 30%
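Read-out: compound-evoked intracellular calcium rise in TRHR cells, fluo-8 dye, kinetic FDSS fluorescence at 1 s/cycle following a 10-cycle baseline. Cells cultured overnight before dye loading (30 min–1.5 h, RT).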
GLP-1R agonist: GLP-1 receptor (human) agonism | HEK293 GLP-1R CRE-luciferase, luminescence, 4-6 h; cells express a hypersensitive GLP-1R form | Potency, µM (highest dose often 45.6 µM), hits mostly activators | P43220 | 0.007% of 380,000 active
Target sequence (P43220 whole entry, looked up): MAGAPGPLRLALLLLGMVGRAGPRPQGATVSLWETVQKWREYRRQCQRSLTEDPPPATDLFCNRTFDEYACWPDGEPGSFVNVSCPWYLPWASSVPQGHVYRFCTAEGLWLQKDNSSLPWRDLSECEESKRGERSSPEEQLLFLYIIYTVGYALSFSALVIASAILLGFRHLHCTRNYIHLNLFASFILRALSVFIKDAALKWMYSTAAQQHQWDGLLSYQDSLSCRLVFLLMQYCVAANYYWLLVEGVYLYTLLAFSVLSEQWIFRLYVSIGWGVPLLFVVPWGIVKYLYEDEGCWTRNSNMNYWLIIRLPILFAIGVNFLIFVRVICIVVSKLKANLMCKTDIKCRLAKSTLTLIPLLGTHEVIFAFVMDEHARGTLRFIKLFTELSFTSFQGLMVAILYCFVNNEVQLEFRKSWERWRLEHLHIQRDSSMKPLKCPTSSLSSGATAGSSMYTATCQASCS
GLP-1R inv ag: GLP-1 receptor (human) inverse agonism; P43220; HEK293 GLP-1R CRE-luciferase, luminescence, 24 h; GLP-1R form is constitutively active; Potency, µM (titrated, usually from 38.3 µM), hits mostly inhibitors; 1.6% of 410,000 active; note: nearly all actives have a fitted effect of over 55% in size
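Assay principle: reduced luminescence from a cAMP-responsive reporter in HEK293 cells co-expressing a constitutively active GLP-1R. Conditions: 24 hr compound incubation, 37 deg C, 5% CO2.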
GLP1R cytotox: cytotoxic in the GLP-1 receptor inverse agonist counter-screen. HEK293 cAMP-luciferase reporter cells, luminescence, 24 h. Potency, µM (highest dose often 38.3 µM), hits mostly inhibitors. 0.13% of 410,000 active. AID 624418;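 note: loss of luciferase light is scored as toxicity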
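Step one: seed cells (200 cells/uL, DMEM with 10% Nu serum, 1% pen-strep). Step two: 12-hour incubation at 37 deg C. Step three: pin 23 nL compound, incubate 24 hr. Step four: add luciferase reagent, read luminescence 12 min later.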
Of the large screens only hits and unclear results are named; the others gave an inactive call. Unless noted, calls come from the whole dose curve; as a rule, active = well fitted curve in the direction sought with a large enough effect; inconclusive = small, poorly fitted or top-dose-only effect, or another doubt; inactive = no such curve, though single readings can be large; an effect the other way counts as inactive or inconclusive.

Cc1ccccc1CN1CCC(CNc2ncnc3onc(-c4ccc(F)cc4)c23)CC1	TRHR PAM 36 (no result: GLP-1R agonist)
O=C1c2ccccc2-c2onc3ccc(NCc4ccco4)c1c23	TRHR ag 62.6, GLP-1R inv ag inconclusive, GLP1R cytotox 11.2µM
CCOc1ccc(NC(=O)c2ccccn2)cc1	GLP-1R inv ag 2µM
Cc1ccc(/C=C/c2nc3ccccc3c(=O)[nH]2)cc1	GLP-1R inv ag inconclusive
Cc1c(C(=O)N(Cc2ccc(N(C)C)cc2)CC2CCCO2)oc2ccccc12 (configuration not stated)	GLP-1R inv ag 10µM
Cc1ccc(N(C(C)C(=O)N2CCN(Cc3ccccc3)CC2)S(C)(=O)=O)cc1 (configuration not stated)	TRHR PAM 36.7
O=C(c1ccccc1)c1ccc(OCC(O)CNCc2ccc(F)cc2)cc1 (configuration not stated)	GLP-1R inv ag inconclusive
CC1CCN(c2ccc(-c3cccc(NC(=O)c4ccco4)c3)nn2)CC1	GLP-1R inv ag 11.2µM
COc1ccc(C(=O)NCCC2=CCCCC2)cc1	GLP-1R inv ag inconclusive
CNc1ccccc1C(C)(C)c1cc(-c2cc(C)cc(C)c2)no1	GLP-1R inv ag inconclusive
O=C(CSCc1ccc(F)cc1)N1CCc2c([nH]c3ccccc23)C1c1ccccc1 (configuration not stated)	GLP-1R inv ag 7.94µM (no result: GLP-1R agonist)
O=C(N/N=C/c1c(Cl)cccc1Cl)c1n[nH]c2c1CCCC2	GLP-1R inv ag inconclusive
COc1ccc(OC(C)C(=O)NCCC2=CCCCC2)cc1 (configuration not stated)	GLP-1R inv ag 11µM
C/C(=N\Nc1nc(N2CCCCC2)nc(N2CCOCC2)n1)c1ccccc1O	GLP-1R inv ag 2.5µM
O=C(CSc1nc2ccccc2c(=O)n1-c1ccccc1)N1CCc2ccccc2C1	none
COc1cccc(NC(=O)C2CC(=O)n3cnnc3S2)c1 (configuration not stated)	none
O=[N+]([O-])c1ccc(-n2nnnc2-c2ccccc2)c([N+](=O)[O-])c1	GLP-1R inv ag inconclusive, GLP1R cytotox 10µM
CCN(c1ccccc1)S(=O)(=O)c1nnc(NC(=O)c2ccco2)s1	none
O=C(c1cccs1)N1N=C(c2ccccc2)CC1c1ccccc1O (configuration not stated)	GLP-1R inv ag 8.91µM
Cc1cc(-c2nnc(SCC(=O)N3C(C)CCCC3C)o2)no1 (configuration not stated)	none
CC(C)CN=C(NS(=O)(=O)c1ccccc1)C(Cl)(Cl)Cl	GLP-1R inv ag 7.94µM
CC(=O)n1cc(/C=N/NC(=O)c2ccccc2O)c2ccccc21	none
Cc1c(Cl)cccc1NC(=O)C1CCN(c2nc3ccccc3[nH]2)CC1	none (no result: GLP-1R agonist)
COc1ccc(CCNC(=O)c2c(C)nn(CC(C)C)c2Cl)cc1	GLP-1R agonist inconclusive
COCCCNc1ccn2nc(-c3ccccc3)cc2n1	GLP-1R inv ag 3.98µM (no result: TRHR PAM, TRHR ag)
Cc1csc(NC(=O)c2c(-c3c(Cl)cccc3Cl)noc2C)n1	GLP-1R inv ag 11.2µM
COc1cccc2sc(N(CCCN(C)C)C(=O)COc3ccc(Cl)cc3)nc12	none
CC1(c2ccccc2)ON(c2ccccc2C(F)(F)F)C1=O (configuration not stated)	none (no result: PTHR1 agonist, GLP-1R agonist, GLP-1R inv ag, GLP1R cytotox)

Assay outcomes as filed in PubChem.
